Data on 60 compounds can be found in PubChem BioAssay (EPA / NIEHS).

Results filed as inconclusive are left out. Calls of active or inactive are those of the source. The calls were made as follows, unless noted: active = hit-call score of the fitted dose curve at least 0.9, where 1 is the maximum; inconclusive = response in the unintended direction; inactive = score below 0.9.

Assay [1] has as its target human RAR-related Orphan Receptor gamma (RORg), RORC (gene 6097) (UniProt P51449). Kind of assay: ATG_RORg_TRANS: Attagene TRANS-FACTORIAL HepG2 Assay for human RAR-related Orphan Receptor gamma (RORg) (AID 2283011). In outline:
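HepG2 cells transiently transfected with GAL4-UAS reporter units and chimeric RORg-Gal4 construct; after 24 h chemical exposure, reporter mRNA measured by RT-PCR with fluorescent capillary electrophoresis, gain of signal fitted against DMSO.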

For assay [2], the target named is human Retinoid X Receptor beta (RXRb), RXRB (gene 6257) (UniProt P28702). Kind of assay: ATG_RXRb_TRANS: Attagene TRANS-FACTORIAL HepG2 Assay for human Retinoid X Receptor beta (RXRb) (AID 2283013). In outline:
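HepG2 cells transiently transfected with multiplexed reporter units driven by GAL4-UAS and exogenous chimeric NR-Gal4 proteins; treated 24 h. Reporter mRNA measured by RT-PCR, 6-FAM labelling and capillary electrophoresis; gain-of-signal fitted versus DMSO baseline.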

The target in assay [3] is human Thyroid Receptor alpha (THRa1), THRA (gene 7067) (UniProt P10827). Kind of assay: ATG_THRa1_TRANS: Attagene TRANS-FACTORIAL HepG2 Assay for human Thyroid Receptor alpha (THRa1) (AID 2283014). In outline:
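HepG2 cells transiently transfected with chimeric NR-Gal4 and GAL4-UAS reporter units, dosed 24 h. Reporter mRNA quantified by RT-PCR, fluorescent labeling, HpaI digestion and capillary electrophoresis; gain-of-signal fit versus DMSO.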

Assay [4] addresses Retinoic acid receptor RXR-alpha (Homo sapiens) (UniProt P19793). As to the kind of experiment: ATG_RXRa_TRANS: Attagene TRANS-FACTORIAL HepG2 Assay for human Retinoid X Receptor alpha (RXRa) (AID 2283012). The method, boiled down:
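HepG2 cells transiently transfected with multiplexed GAL4-UAS reporter units and chimeric NR-GAL4 fusions, dosed 24 h. Reporter mRNA measured by RT-PCR, FAM labelling, HpaI digestion and capillary electrophoresis; gain-of-signal fitted relative to DMSO baseline.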

Read-out in assay [5]: E-selectin (Homo sapiens) (UniProt P16581)
As to the kind of experiment: BSK_3C_Eselectin: BioMAP Diversity Plus: 3C Assay for Eselectin Biomarker Activity (AID 2283015; active = hit-call score of the fitted dose curve at least 0.9, where 1 is the maximum; inactive = score below 0.9;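 also: cell surface E-selectin protein quantified by ELISA 24 h after dosing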). Particulars: primary human endothelial cells (HUVEC); actives raise or lower the signal. In outline:
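Primary human umbilical vein endothelial cells (3C system), read 24 h after compound addition; E-selectin measured by ELISA. Bidirectional curve fitting against DMSO baseline; cytotoxicity by parallel SRB total-protein staining.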

Read-out in assay [6]: Interleukin-1 alpha (IL1a), IL1A (gene 3552)
As to the kind of experiment: BSK_BE3C_IL1a: BioMAP Diversity Plus: BE3C Assay for Interleukin-1 alpha (IL1a) Biomarker Activity (AID 2283016; active = hit-call score of the fitted dose curve at least 0.9, where 1 is the maximum; inactive = score below 0.9). The settings on record: primary human bronchial epithelial cells; actives raise or lower the signal. The method, boiled down: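 Human primary bronchial epithelial cells (BE3C system) were dosed with compound and IL-1a measured by ELISA 24 h later. Activity was fitted bidirectionally against DMSO baseline; cytotoxicity was tracked in parallel cultures by SRB total-protein staining.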

Read-out in assay [7]: Monocyte Chemoattractant Protein-1 (MCP1), CCL2 (gene 6347)
As to the kind of experiment: BSK_3C_MCP1: BioMAP Diversity Plus: 3C Assay for Monocyte Chemoattractant Protein-1 (MCP1) Biomarker Activity (AID 2283017; active = hit-call score of the fitted dose curve at least 0.9, where 1 is the maximum; inactive = score below 0.9). Particulars: primary human endothelial cells (HUVEC); actives raise or lower the signal. In outline:
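Human umbilical vein endothelial cells (3C system) exposed to chemicals for 24 h; MCP-1 quantified by ELISA against the DMSO baseline with bidirectional fitting, and parallel SRB staining used to assess cytotoxicity.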

Read-out in assay [8]: Monocyte Chemoattractant Protein-1 (MCP1), CCL2 (gene 6347)
Kind of assay: BSK_4H_MCP1: BioMAP Diversity Plus: 4H Assay for Monocyte Chemoattractant Protein-1 (MCP1) Biomarker Activity (AID 2283018; active = hit-call score of the fitted dose curve at least 0.9, where 1 is the maximum; inactive = score below 0.9). Particulars: primary human endothelial cells (HUVEC); actives raise or lower the signal. The method, boiled down: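 Human umbilical vein endothelial cells (4H system) dosed with chemical; MCP-1 measured by ELISA 24 h after dosing. Bidirectional curve fitting against DMSO negative control as baseline; parallel SRB total-protein staining tracks overt cytotoxicity.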

Read-out in assay [9]: Human Leukocyte Antigen - DR isotype (HLADR), HLA-DRA (gene 3122)
As to the kind of experiment: BSK_3C_HLADR: BioMAP Diversity Plus: 3C Assay for Human Leukocyte Antigen - DR isotype (HLADR) Biomarker Activity (AID 2283019; active = hit-call score of the fitted dose curve at least 0.9, where 1 is the maximum; inactive = score below 0.9). Particulars: primary human endothelial cells (HUVEC); actives raise or lower the signal. In outline: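 HUVEC monoculture, HLA-DR measured by ELISA 24 h after chemical dosing. Fitted bidirectionally against DMSO baseline; parallel SRB staining assessed cytotoxicity, with 3C proliferation read by SRB at 48 h.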

Read-out in assay [10]: Interleukin-8 (IL8), CXCL8 (gene 3576)
Kind of assay: BSK_3C_IL8: BioMAP Diversity Plus: 3C Assay for Interleukin-8 (IL8) Biomarker Activity (AID 2283020; active = hit-call score of the fitted dose curve at least 0.9, where 1 is the maximum; inactive = score below 0.9). Particulars: primary human endothelial cells (HUVEC); actives raise or lower the signal. The method, boiled down: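 Primary human umbilical vein endothelial cells (3C system) were exposed to test chemical for 24 h, then IL-8 was quantified by ELISA. Responses were fitted bidirectionally against DMSO vehicle as baseline.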

Retinoic acid receptor RXR-alpha (Homo sapiens), sequence (P19793 whole entry, looked up, the tested form may be a part): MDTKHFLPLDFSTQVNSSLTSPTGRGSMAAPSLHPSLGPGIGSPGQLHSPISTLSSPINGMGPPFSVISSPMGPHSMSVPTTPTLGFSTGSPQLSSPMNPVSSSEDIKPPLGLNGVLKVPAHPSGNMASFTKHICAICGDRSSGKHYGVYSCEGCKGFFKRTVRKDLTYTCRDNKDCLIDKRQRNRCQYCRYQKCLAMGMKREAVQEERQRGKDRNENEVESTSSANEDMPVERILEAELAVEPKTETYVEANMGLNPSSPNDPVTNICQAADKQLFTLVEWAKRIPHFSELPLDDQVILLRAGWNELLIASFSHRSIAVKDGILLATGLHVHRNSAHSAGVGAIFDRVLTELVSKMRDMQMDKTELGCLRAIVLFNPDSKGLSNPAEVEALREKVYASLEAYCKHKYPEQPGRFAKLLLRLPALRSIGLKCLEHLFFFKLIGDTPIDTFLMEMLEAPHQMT
E-selectin (Homo sapiens), sequence (P16581 whole entry, looked up): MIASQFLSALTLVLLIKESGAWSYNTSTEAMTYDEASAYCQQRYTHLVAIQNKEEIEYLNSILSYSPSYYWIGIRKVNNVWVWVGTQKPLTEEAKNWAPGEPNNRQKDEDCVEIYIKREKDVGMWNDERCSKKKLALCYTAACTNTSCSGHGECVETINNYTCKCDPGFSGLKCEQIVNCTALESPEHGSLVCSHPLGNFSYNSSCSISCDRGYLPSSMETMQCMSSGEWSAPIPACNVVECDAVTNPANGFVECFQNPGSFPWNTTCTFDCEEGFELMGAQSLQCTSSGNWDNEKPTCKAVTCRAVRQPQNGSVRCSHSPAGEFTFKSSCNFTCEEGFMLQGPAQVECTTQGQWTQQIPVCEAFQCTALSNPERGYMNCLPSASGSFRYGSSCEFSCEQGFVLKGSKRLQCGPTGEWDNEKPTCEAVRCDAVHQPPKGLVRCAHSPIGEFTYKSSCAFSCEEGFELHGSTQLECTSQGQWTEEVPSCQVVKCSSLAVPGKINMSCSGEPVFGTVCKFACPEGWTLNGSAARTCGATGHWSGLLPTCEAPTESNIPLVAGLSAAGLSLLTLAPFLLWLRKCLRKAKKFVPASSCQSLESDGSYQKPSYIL
human Retinoid X Receptor beta (RXRb), RXRB (gene 6257), sequence (P28702 whole entry, looked up, the tested form may be a part): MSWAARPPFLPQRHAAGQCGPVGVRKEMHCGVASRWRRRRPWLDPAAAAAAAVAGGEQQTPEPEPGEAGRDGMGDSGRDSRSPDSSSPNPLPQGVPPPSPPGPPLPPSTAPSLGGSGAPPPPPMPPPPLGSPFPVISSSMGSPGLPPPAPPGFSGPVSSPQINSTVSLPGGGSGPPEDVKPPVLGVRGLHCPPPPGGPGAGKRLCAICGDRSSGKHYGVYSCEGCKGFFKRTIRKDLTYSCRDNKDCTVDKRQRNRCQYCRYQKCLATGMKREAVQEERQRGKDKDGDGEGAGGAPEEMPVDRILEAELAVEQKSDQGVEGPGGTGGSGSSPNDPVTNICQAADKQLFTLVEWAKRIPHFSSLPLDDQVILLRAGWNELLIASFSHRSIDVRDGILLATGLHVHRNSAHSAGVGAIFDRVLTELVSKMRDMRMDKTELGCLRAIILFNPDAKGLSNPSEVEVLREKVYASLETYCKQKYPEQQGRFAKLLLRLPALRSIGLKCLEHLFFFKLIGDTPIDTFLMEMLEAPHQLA
human RAR-related Orphan Receptor gamma (RORg), RORC (gene 6097), sequence (P51449 whole entry, looked up, the tested form may be a part): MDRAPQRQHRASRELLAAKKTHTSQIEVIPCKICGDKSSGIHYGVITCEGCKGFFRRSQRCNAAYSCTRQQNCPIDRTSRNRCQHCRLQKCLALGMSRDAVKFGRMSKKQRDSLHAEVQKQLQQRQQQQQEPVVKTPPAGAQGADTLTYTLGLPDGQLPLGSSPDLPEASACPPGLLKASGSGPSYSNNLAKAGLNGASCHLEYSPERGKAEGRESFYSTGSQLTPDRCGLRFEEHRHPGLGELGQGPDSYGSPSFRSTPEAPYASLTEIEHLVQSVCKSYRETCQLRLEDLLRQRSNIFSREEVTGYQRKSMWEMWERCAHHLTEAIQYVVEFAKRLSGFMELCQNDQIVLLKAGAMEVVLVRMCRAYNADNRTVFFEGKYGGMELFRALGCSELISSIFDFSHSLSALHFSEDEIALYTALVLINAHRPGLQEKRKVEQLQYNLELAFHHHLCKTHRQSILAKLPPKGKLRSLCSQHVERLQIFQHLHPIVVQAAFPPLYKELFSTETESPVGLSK
human Thyroid Receptor alpha (THRa1), THRA (gene 7067), sequence (P10827 whole entry, looked up, the tested form may be a part): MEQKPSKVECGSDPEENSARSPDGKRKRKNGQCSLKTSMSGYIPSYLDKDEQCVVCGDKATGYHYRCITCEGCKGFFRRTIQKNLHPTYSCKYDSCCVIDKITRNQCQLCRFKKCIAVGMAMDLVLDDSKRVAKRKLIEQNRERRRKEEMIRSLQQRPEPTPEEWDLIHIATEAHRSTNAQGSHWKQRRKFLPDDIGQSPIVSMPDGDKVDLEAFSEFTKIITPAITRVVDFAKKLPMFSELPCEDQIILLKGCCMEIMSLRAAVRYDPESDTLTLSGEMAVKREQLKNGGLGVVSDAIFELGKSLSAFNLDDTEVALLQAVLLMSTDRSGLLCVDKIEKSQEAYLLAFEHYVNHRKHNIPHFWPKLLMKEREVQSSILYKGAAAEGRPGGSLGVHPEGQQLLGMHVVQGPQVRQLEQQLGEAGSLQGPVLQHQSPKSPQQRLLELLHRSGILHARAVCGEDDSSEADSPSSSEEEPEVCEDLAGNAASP

On to `CCCCCCCCCCCCCOS(=O)(=O)O`, for which the compound was classed as inactive in assay [1]. In addition, the concentration at half-maximal activity (AC50) in [2] is 12.9 µM (active).

Regarding `CC(C#N)(CCC(=O)O)N=NC(C)(C#N)CCC(=O)O` (stereo unspecified), the outcome in assay [1], in [2] and in assay [3] was inactive.

For the compound `CCCCCC(=O)OCCc1ccccc1`, the result in assay [1], in assay [2] and in [3] was inactive.

`CC1CCC(C(C)(C)O)CC1` (stereo unspecified): the call in assay [1], in [2] and in assay [3] was inactive.

In the case of `COc1ccc(OC)c(OC)c1`, the result in assay [1], in [4] and in assay [3] was inactive.

`OC1C(O)C(O)C(O)C(O)C1O` (stereo unspecified): the result in assay [1], in assay [2] and in [3] was inactive.

As for `CC1=CC(=O)NS(=O)(=O)O1`, the compound was called inactive in assay [1], in assay [2] and in assay [3].

Take `CC1(C)[C@@H]2CC[C@@]1(C)[C@H](O)C2`: the result in assay [1], in assay [4] and in assay [3] was inactive.

Take `CCCCCC(CO)CCC` (stereo unspecified): the outcome in [1], in [2] and in [3] was inactive.

Take `CC(C)(C)C(=O)c1ccccc1`: the result in [1], in [2] and in assay [3] was inactive.

For `C=CC(=O)OCC(O)COc1ccccc1` (stereo unspecified), the call in assay [1] and in assay [2] was inactive.

Turning to `CCCCC[Si](OCC)(OCC)OCC`, the outcome in [1] and in assay [2] was inactive.

On to `CCCCCCCCCCCCSC`, for which the compound was classed as inactive in assay [1] and in assay [3]. In [2], the AC50 was 100 µM (active).

For `Cc1ccc(C(C)C)cc1O`, the compound was called inactive in assay [1] and in assay [3]. Moreover, the half-maximal activity concentration (AC50) in assay [2] was 100 µM (active).

As to `CC(=O)Nc1ccc(C)cc1C`, the call in assay [1], in assay [4] and in assay [3] was inactive.

Consider `O=P(c1ccccc1)(c1ccccc1)c1ccccc1`, for which the outcome in assay [1], in assay [4], in [5], in assay [6], in [7] and in assay [8] was inactive. Moreover, the outcome in [9] and in assay [10] was inactive.

As to `CC(=O)OCc1ccc2c(c1)OCO2`, the call in assay [1] and in assay [2] was inactive.

For `CC1CCC2CC1C2(C)C` (stereo unspecified), the result in assay [1] and in assay [2] was inactive.

As for `CC(O)C(C)O` (stereo unspecified), the compound was called inactive in [1], in [4] and in [3].

Regarding `Cc1cccc(C)c1C`, the compound was called inactive in assay [1], in assay [4] and in [3].

With `O=C(O)c1cn(-c2ccc(F)cc2)c2cc(N3CCNCC3)c(F)cc2c1=O`, the outcome in assay [1], in assay [2], in assay [3], in [5], in assay [6] and in assay [7] was inactive. Further, the result in assay [8] and in assay [9] was inactive.

`CC(C)OP(=O)(CP(=O)(OC(C)C)OC(C)C)OC(C)C`: the compound was classed as inactive in [1], in [2] and in assay [3].

For `CC(=O)OCCOC(C)=O`, the result in [1], in assay [4] and in [3] was inactive.

Consider `Cc1ccc2n[nH]nc2c1`, for which the outcome in assay [1], in [2], in [3], in assay [5], in assay [6] and in assay [7] was inactive. Besides, the outcome in assay [8] and in assay [9] was inactive.

Regarding `CCO[Si](CCCS)(OCC)OCC`, the call in [1], in assay [4] and in assay [3] was inactive.

As for `CC(C)C(C)(C)C(C)(C)C(C)(C)S`, the call in assay [1] and in assay [2] was inactive.

For the compound `ClCCCl`, the compound was called inactive in assay [1] and in assay [2].

With `Nc1cc(Cl)c(O)c(Cl)c1`, the call in assay [1], in [4] and in assay [3] was inactive.

With `C=C(C)C(=O)O`, in assay [4], the outcome was inactive.

On to `CC(c1cc2ccccc2s1)N(O)C(N)=O` (stereo unspecified), for which, in [4], the result was inactive.

As for `CCCCCCOC(=O)CCCCC`, the result in [4] was inactive.

On to `COC(=O)C1=C(C)NC(C)=C(C(=O)OCCN(C)Cc2ccccc2)C1c1cccc([N+](=O)[O-])c1` (stereo unspecified), for which, in assay [4], the outcome was inactive.

For the compound `CN1Cc2c(N)cccc2C(c2ccccc2)C1` (stereo unspecified), the call in assay [4] was inactive.

For the compound `O=[N+]([O-])c1ccc(Nc2ccc(Nc3ccccc3)c(S(=O)(=O)O)c2)c([N+](=O)[O-])c1`, the outcome in assay [4] was inactive.

For `CCCC1CCC(=O)O1` (stereo unspecified), the call in assay [4] was inactive.

With `CCC(O)CO` (stereo unspecified), the compound was called inactive in [4] and in [2].

Turning to `C=CC[N+](C)(C)CC=C`, the compound was classed as inactive in assay [4].

Consider `CC(CN1c2ccccc2Sc2ccccc21)N(C)C` (stereo unspecified), for which the compound was called inactive in assay [4].

As for `OCCOc1cccc(OCCO)c1`, the outcome in [1] and in assay [3] was inactive.

Regarding `CC1CC(OC(=O)c2ccccc2O)CC(C)(C)C1` (stereo unspecified), the compound was called inactive in [1] and in assay [3].

With `C=C(C)C(=O)NCCCN(C)C`, the result in assay [4] was inactive.

As for `COc1cc2ncnc(Nc3cccc(Cl)c3)c2cc1OC`, the compound was classed as inactive in assay [4].

For the compound `C=C[C@@H](C)CCC=C(C)C`, the outcome in assay [1] and in assay [3] was inactive.

`C=CC(=O)OCCOCCOCC`: the outcome in [1] and in assay [3] was inactive.

In the case of `OCCOCCOCCOCCO`, the outcome in assay [4] was inactive.

Consider `CC(=O)Nc1ccc(CC(=O)O)cc1`, for which, in [4], the result was inactive.

In the case of `C=CC(C)(CCC=C(C)C)OC=O` (stereo unspecified), the outcome in assay [1] and in [3] was inactive.

As for `C=C(C)C1CCC(C)CC1O` (stereo unspecified), the result in assay [4] was inactive.

As to `CC(C)=CCCC(C)=CCCC(C)=CCO`, the AC50 in [4] was 100 µM (active); in [2] it was 28.1 µM (active).

Consider `O=C(O)CCCCCCCC(=O)O`, for which, in [4], the compound was called inactive.

On to `CCC/C=C/C=O`, for which the outcome in assay [4] was inactive.

For the compound `CCCCCC=CCC(=O)OC`, the compound was classed as inactive in assay [4].

Regarding `CCCCc1ccc(N)cc1`, in assay [4], the result was inactive.

As to `C=C(C)[C@@H]1CC[C@@H](C)C[C@@H]1O`, the compound was called inactive in [4].

With `O=C(O)c1cccc(C(F)(F)F)c1`, the compound was called inactive in assay [4].

Regarding `CC(=O)C(C)=O`, the compound was called inactive in assay [4].

As to `Cc1ccc(S)cc1`, in assay [4], the compound was classed as inactive.

Consider `CCN(CC)c1ccc2c(-c3ccccc3C(=O)O)c3ccc(=[N+](CC)CC)cc-3oc2c1`, for which the outcome in [4] was inactive.

With `CNCCCC12CCC(c3ccccc31)c1ccccc12`, the result in assay [4] was inactive.

In the case of `CC[Si](OC(C)=O)(OC(C)=O)OC(C)=O`, the result in assay [1], in [5], in assay [6], in [7], in [8] and in assay [9] was inactive.
